“And” between values parts separate entries of the source, which are not always exact repeats. Equal entries are not always repeated. Results filed as inconclusive are left out. A structure can be active in one record and inactive in another. The source made the active and inactive calls. How the source made its calls, unless noted: active means hit-call score of the fitted dose curve at least 0.9, where 1 is the maximum; inactive means score below 0.9.

The term AC50 denotes the concentration giving half of the maximal activity seen.

The nature of experiment [1]: CCTE_Harrill_HTTr_Apoptosis_MCF7: CCTE's 6-hour Apoptosis Assessment for the High-Throughput Transcriptomics (HTTr) Platform, in MCF-7 cells cultured in DMEM + 10% fetal bovine serum, Harrill Lab (AID 2284011). The essentials: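 High-content imaging of CellEvent Caspase 3/7 Green signal follows a six-hour exposure, with eight concentrations per chemical. MCF-7 cells grown in DMEM plus 10% fetal bovine serum; activity fitted in both directions against DMSO.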

The nature of experiment [2]: CCTE_Harrill_HTTr_CellCount_MCF7: CCTE's Cell Proliferation Assessment for the High-Throughput Transcriptomics (HTTr) Platform, Harrill Lab (AID 2284012; active means hit-call score of the fitted dose curve at least 0.9, where 1 is the maximum;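 further: cells exposed to compound for six hours; intended direction is loss of nuclei count meaning fewer cells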). The essentials:
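Cell count served as viability reporter: loss of Hoechst-stained nuclei, counted by high content imaging, marks decreased growth or survival. Exposure was 6 h in MCF-7 cells across eight concentrations, with DMSO as baseline.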

A short description of experiment [3]: CCTE_Shafer_MEA_acute_burst_number: CCTE's Neural Acute Assay for Single-Electrode Bursts, Shafer Lab (AID 2284013). The essentials:
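Burst totals were derived with adaptive spike detection (8x rms threshold) on filtered signals from rat cortical cultures; change relative to pre-treatment baseline after 40-min compound exposure (0.03-40 uM) was fitted in the negative direction against DMSO.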

Experiment [4] is described as follows: CCTE_Shafer_MEA_acute_per_burst_spike_number_mean: CCTE's Neural Acute Assay for Average Number of Spikes Per Burst, Shafer Lab (AID 2284015).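 Further: hits are decreases in mean spikes per burst versus baseline.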 The essentials:
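Percent change in mean spikes per single-electrode burst is compared between a 40 min baseline and a 40 min recording with compound (0.03-40 uM). Cultures were rat cortical neurons on MEA plates at DIV 13 or 15, recorded at 37 C, with DMSO as the negative control.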

Experiment [5] is described as follows: CCTE_Shafer_MEA_acute_burst_percentage_mean: CCTE's Neural Acute Assay for Percentage of Spikes in a Burst, Shafer Lab (AID 2284017).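 On AC50: curve fitted for loss of signal so potency reflects decreased burst percentage.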 The essentials: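 Well-level mean burst percentage from a 40-min recording after compound (0.03-40 uM) expressed as percent change from a 40-min baseline at 37C. Cultures: primary rat cortical neurons on MEA, dosed on DIV 13 or 15; fitted downward relative to DMSO.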

A short description of experiment [6]: CCTE_Shafer_MEA_acute_burst_percentage_std: CCTE's Neural Acute Assay for Standard Deviation of Burst Percentage, Shafer Lab (AID 2284018).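 Further: fitted in the negative direction so actives lower burst percentage SD.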 The essentials: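 Primary rat cortical neurons on 16-electrode MEA wells were recorded 40 min at baseline (DIV 13 or 15), then 40 min after compound (0.03-40 uM), at 37 C. Well value is SD across electrodes of spikes-in-bursts/total spikes; endpoint is percent change, DMSO-referenced.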

Experiment [7] is described as follows: CCTE_Shafer_MEA_acute_per_network_burst_spike_number_mean: CCTE's Neural Acute Assay for Average Number of Spikes in a Network Burst, Shafer Lab (AID 2284019).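 On AC50: curve fitted for loss of signal so actives reduce spikes per network burst.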 The essentials: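 Acute exposure of rat primary cortical networks (DIV 13/15) on MEAs; adaptive spike detection at 8x rms noise, 37 C. Percent change in spikes per network burst after 40 min with compound (0.03-40 uM), negative direction vs DMSO.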

Experiment [8] in a line: CCTE_Shafer_MEA_acute_per_network_burst_spike_number_std: CCTE's Neural Acute Assay for Standard Deviation of Number of Spikes in a Network Burst, Shafer Lab (AID 2284020).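 Further: fitted for decrease in spike-number SD versus DMSO so actives lower it.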 The essentials:
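Acute MEA exposure, rat cortical neurons, 0.03-40 uM. Per-well % change versus own baseline; DMSO as negative control.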

Experiment [9] is described as follows: CCTE_Shafer_MEA_acute_per_network_burst_electrodes_number_mean: CCTE's Neural Acute Assay for Mean Number of Electrodes in a Network Burst, Shafer Lab (AID 2284021).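 Further: curves fitted for decreases only so hits reduce electrodes per burst.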 The essentials: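 Percent change from baseline was computed as mean electrode count per network burst, comparing 40 min recordings before and during compound (0.03-40 uM) exposure. Cultures were rat cortical neurons at DIV 13 or 15, recorded on MEAs at 37 C with an adaptive 8x rms threshold.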

Experiment [10] is described as follows: CCTE_Shafer_MEA_acute_network_burst_percentage: CCTE's Neural Acute Assay for Percentage of Network Bursts, Shafer Lab (AID 2284022).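 Further: curves fitted for loss so actives lower network burst percentage.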 The essentials:
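Network burst percentage (spikes in network bursts divided by total spikes) recorded at 37 C over 40 min baseline and 40 min after compound, 0.03-40 uM, in rat cortical cultures at DIV 13 or 15. Analysed as percent change from baseline versus DMSO.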

A short description of experiment [11]: CCTE_Shafer_MEA_acute_cross_correlation_area: CCTE's Neural Acute Assay for Area of Cross Correlation, Shafer Lab (AID 2284024).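 Further: area under pooled inter-electrode spike cross-correlation near zero lag as percent change from own baseline; curves fitted for loss of cross-correlation area so actives lower synchrony.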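 On outcome: rat primary cortical neuron networks on 48-well MEA at DIV 13 or 15 with 40 min exposure.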 The essentials:
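Percent change in well-wide cross-correlation area (window around zero lag) between 40 min baseline and 40 min post-compound recordings, 37 C; rat cortical cultures on MEA at DIV 13 or 15, dosed 0.03-40 uM, wells needing >/= 10 active electrodes.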

Experiment [12] can be described thus: CCTE_Shafer_MEA_acute_cross_correlation_HWHM: CCTE's Neural Acute Assay for Cross Correlation at Half Width at Half Maximum, Shafer Lab (AID 2284026).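 Further: percent change per well from pre-dose baseline in spike cross-correlogram half width; hits are a decrease in cross-correlogram half width relative to DMSO.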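 On outcome: spontaneous network firing of rat primary cortical neurons on multiwell microelectrode arrays.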 The essentials:
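Per-well percent change in cross-correlogram half width at half maximum, derived from 40-min recordings before and after compound (0.03-40 uM) at 37 C. Cultures were rat cortical neurons, DIV 13 or 15, with adaptive spike detection at 8x rms.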

Experiment [13] in a line: CCTE_Shafer_MEA_acute_synchrony_index: CCTE's Neural Acute Assay for Synchrony, Shafer Lab (AID 2284027).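 Further: network synchrony index of spontaneous spiking in primary rat cortical neurons on MEAs; fitted for loss of signal so actives lower synchrony relative to DMSO.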 The essentials:
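Plates equilibrated 20 min at 37 C, baseline recorded 40 min, compound (0.03-40 uM) added, then 40 min more recorded. Cells: primary rat cortical neurons, DIV 13 or 15. Per-well synchrony index change analysed in negative direction against DMSO.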

Experiment [14] addresses Estrogen receptor (Homo sapiens) (UniProt P03372). Briefly: CCTE_Deisenroth_AIME_384WELL_LUC_Active: CCTE's 384-well Estrogen Receptor Transactivation Assay with AIME metabolic competence (ERTA luciferase; metabolism positive), Deisenroth Lab (AID 2284030; active means hit-call score of the fitted dose curve at least 0.9, where 1 is the maximum). The essentials: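 VM7Luc4E2 breast cells were given, for 24 hours, medium pre-incubated for 2 hours with parent chemical (0.002-200 uM, 10 concentrations) and alginate-encapsulated phenobarbital/beta-naphthoflavone-induced rat hepatic S9. Luciferase gain of signal was fitted against 17beta-estradiol; n=4 or more.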

A short description of experiment [15]: CCTE_Shafer_MEA_dev_firing_rate_mean: CCTE's Neural Network Formation Assay for Mean Firing Rate, Shafer Lab (AID 2284031).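 On AC50: curve fitted for loss of firing so AC50 reflects decreased mean firing rate.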 The essentials:
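Steps: seed rat cortical cells (1.5 x 10^5/well) with laminin on PEI-coated MEA; dose day 0; record DIV 5/7/9/12, full media and compound exchange after DIV 5 and 9 recordings; compute well-mean firing rate AUC.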

Experiment [16] can be described thus: CCTE_Shafer_MEA_dev_per_burst_spike_percent: CCTE's Neural Network Formation Assay for Percent of Spikes in a Burst, Shafer Lab (AID 2284032).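 On AC50: fitted as a decrease in burst spike percentage below DMSO baseline.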 The essentials: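 Value is trapezoidal AUC over recordings on days 5, 7, 9 and 12 of the well-mean fraction of spikes falling in single-electrode bursts; rat cortical cultures exposed continuously from plating, treatment renewed DIV 5 and 9, fitted downward against DMSO.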

Experiment [17] concerns the target Estrogen receptor (Homo sapiens) (UniProt P03372). Briefly: CCTE_Deisenroth_AIME_96WELL_LUC_Active: CCTE's 96-well Estrogen Receptor Transactivation Assay with AIME metabolic competence (ERTA luciferase; metabolism positive), Deisenroth Lab (AID 2284023; active means hit-call score of the fitted dose curve at least 0.9, where 1 is the maximum). The essentials:
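Metabolism-positive mode: induced rat hepatic S9 in alginate microspheres conditions test solutions (0.002 - 200 uM, 10 points) for 2 hours. VM7Luc4E2 ER luciferase reporter cells then exposed 24 h; positive-direction fit against 17beta-estradiol, n=4 typical.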

Experiment [18] has the same target. Briefly: CCTE_Deisenroth_AIME_96WELL_LUC_Inactive: CCTE's 96-well Estrogen Receptor Transactivation Assay without AIME metabolic competence (ERTA luciferase; metabolism negative), Deisenroth Lab (AID 2284025; active means hit-call score of the fitted dose curve at least 0.9, where 1 is the maximum). The essentials: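 Metabolism-negative arm: chemicals (0.002–200 uM, 10 points) incubated 2 h with alginate-water microspheres, then medium moved onto VM7Luc4E2 cells for 24 h luciferase read-out. Positive direction vs 17beta-estradiol; n≥4 experiments.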

Chain of Estrogen receptor (Homo sapiens) (P03372 whole entry, looked up): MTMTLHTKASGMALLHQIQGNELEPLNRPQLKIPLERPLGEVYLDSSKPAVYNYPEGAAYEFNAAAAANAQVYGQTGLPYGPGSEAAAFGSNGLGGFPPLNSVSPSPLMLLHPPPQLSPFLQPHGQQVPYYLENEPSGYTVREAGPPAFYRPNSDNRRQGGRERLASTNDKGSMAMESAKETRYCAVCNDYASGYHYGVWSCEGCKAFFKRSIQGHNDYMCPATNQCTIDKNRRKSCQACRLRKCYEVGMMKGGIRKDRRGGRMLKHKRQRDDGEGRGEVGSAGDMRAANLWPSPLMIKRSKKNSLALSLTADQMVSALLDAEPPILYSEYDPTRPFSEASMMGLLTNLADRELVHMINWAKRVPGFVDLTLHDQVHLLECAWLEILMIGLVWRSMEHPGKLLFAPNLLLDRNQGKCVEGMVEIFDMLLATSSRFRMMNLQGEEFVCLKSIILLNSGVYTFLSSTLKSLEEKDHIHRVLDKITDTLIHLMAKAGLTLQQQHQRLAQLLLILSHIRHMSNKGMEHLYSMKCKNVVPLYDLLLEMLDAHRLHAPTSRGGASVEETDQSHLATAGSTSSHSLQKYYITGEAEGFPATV

With `Cc1c(F)c(F)c(COC(=O)C2C(/C=C(\Cl)C(F)(F)F)C2(C)C)c(F)c1F` (centres undefined), the outcome in experiment [1], in experiment [2], in experiment [6] and in [14] was inactive. For the same compound, the AC50 in experiment [3] was 226 nM (active); in [4], 1.76 µM (active); in [5] it was 0.24 µM (active); in [7], 32.6 nM (active); in [8], 0.0979 µM (active); in experiment [9], 145 nM (active). For the same compound, the half-maximal activity concentration (AC50) is 0.567 µM (active) in experiment [10]; 95.3 nM (active) in experiment [11]; 28.1 µM (active) in experiment [12]; 0.433 µM (active) in experiment [13]; 598 nM (active) in experiment [15]; 1.83 µM (active) in [16].

`CC1COC(Cn2cncn2)(c2ccc(Oc3ccc(Cl)cc3)cc2Cl)O1` (centres undefined): the result in [1], in experiment [2], in [4], in experiment [7], in experiment [9] and in experiment [10] was inactive. In addition, the compound was called inactive in experiment [11]. For the same compound, the AC50 in [3] is 5260 nM (active); in [5], 4.77 µM (active); in [6] it was 36.6 µM (active); in [8] it was 3.5 µM (active); in [12] it was 4.15 µM (active); in experiment [13], 11.5 µM (active).

Take `CCNc1nc(Cl)nc(NCC)n1`: the result in experiment [1] and in [2] was inactive.

For the compound `OC(c1ccc(Cl)cc1)(c1cncnc1)c1ccccc1Cl` (centres undefined), the result in experiment [1], in experiment [2] and in experiment [6] was inactive. Besides, the AC50 was 882 nM (active) in experiment [3]; 5 µM (active) in experiment [4]; 2.9 µM (active) in experiment [5]; 1620 nM (active) in experiment [7]; 2.84 µM (active) in experiment [8]; 2520 nM (active) in experiment [9]. For the same compound, the AC50 is 6.61 µM (active) in experiment [10], 761 nM (active) in experiment [11], 4.34 µM (active) in experiment [12] and 3.05 µM (active) in [13].

Take `CCOC(=O)C(Cl)Cc1cc(-n2nc(C)n(C(F)F)c2=O)c(F)cc1Cl` (centres undefined): the result in experiment [1] and in experiment [2] was inactive.

Turning to `N#Cc1nn(-c2c(Cl)cc(C(F)(F)F)cc2Cl)c(N)c1S(=O)C(F)(F)F` (centres undefined), the result in [1], in experiment [2], in experiment [3], in experiment [4], in [8] and in [10] was inactive. Also, the compound was classed as inactive in [11], in [15] and in experiment [16]. In addition, the AC50 is 1.87 µM (active) in experiment [4]; 33.4 µM (active) and 24.2 µM (active) in [5]; 36.5 µM (active) and 3.5 µM (active) in experiment [6]; 1.59 µM (active) and 666 nM (active) in experiment [7]; 1.36 µM (active) and 1.28 µM (active) in [9]; 13.3 µM (active) and 24.6 µM (active) in [12]. Further, in experiment [13], the AC50 is 33.4 µM (active) and 23.4 µM (active).

As for `N#CC(CCc1ccc(Cl)cc1)(Cn1cncn1)c1ccccc1` (centres undefined), the outcome in experiment [1], in experiment [2], in experiment [3], in [4], in experiment [5] and in experiment [6] was inactive. The compound was called inactive in experiment [7], in experiment [8], in experiment [9], in experiment [10], in [11] and in [12]. In addition, the compound was classed as inactive in [13].

In the case of `CCCN(CCC)c1c([N+](=O)[O-])cc(S(N)(=O)=O)cc1[N+](=O)[O-]`, the outcome in [1], in experiment [2], in experiment [4], in experiment [6], in experiment [7] and in experiment [8] was inactive. Besides, the compound was classed as inactive in experiment [9], in experiment [10] and in [11]. The half-maximal activity concentration (AC50) in experiment [3] is 4690 nM (active); in experiment [5], 5 µM (active); in experiment [12], 10.5 µM (active); in experiment [13], 5 µM (active).

With `COC(=O)c1ccccc1C(=O)OC`, the result in experiment [1] was inactive.

`COC(=O)C(C)Oc1ccc(Oc2ccc(Cl)cc2Cl)cc1` (centres undefined): the outcome in experiment [1], in [2], in [3], in experiment [4], in [6] and in [7] was inactive. For the same compound, the compound was called inactive in experiment [8], in [9] and in [11]. In addition, the AC50 in experiment [5] is 20 µM (active); in experiment [10] it was 25.7 µM (active); in experiment [12], 11.7 µM (active); in experiment [13], 20 µM (active).

With `CCNc1nc(Cl)nc(NC(C)C)n1`, the outcome in experiment [1], in [2], in [3], in [4], in experiment [6] and in experiment [7] was inactive. Moreover, the call in experiment [8], in experiment [9], in experiment [10], in [17], in experiment [11] and in [18] was inactive. For the same compound, the compound was called inactive in experiment [15] and in experiment [16]. The AC50 in experiment [5] was 13.9 µM (active); in experiment [12] it was 11.8 µM (active); in experiment [13], 20 µM (active).

The record behind these values is PubChem BioAssay (EPA / NIEHS).
